Our source for the z-score values is PubChem BioAssay AID1508600 (Functional Genomics Laboratory (NCATS/FGL), 2020).

Among all 53,000 sequences or so, about 3,700 (7%) were called active. Many of the other results were omitted from the sample, so actives are more common in it than they were. Unmarked numbers belong to inactive results.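 Rule for the calls: active = gene knockdowns whose robust z-score for IL-1 alpha signal is at least 2 or at most -2, so actives lie on both sides; inactive = the rest.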

The test is described as follows: Components of the Cytosolic LPS Sensing Pathway: Gene Identification via Genome-wide siRNA Screen.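 Note: robust z of the log signal after scaling to non-targeting control siRNA wells of the plate.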 The following applies: RAW264.7 macrophages, IL-1a HTRF, actives lie on both sides, screened at 100 nM (by protocol), cells primed 5 h with Pam3CSK4 first. In short, it runs like this: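 Supernatant IL-1a by HTRF from RAW264.7 cells primed with Pam3CSK4 (5 hours) and transfected with LipidA (24 hour) after 48h siRNA knockdown at 100 nM; cell viability checked with CellTiter-Glo.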
Regarding GGGUUUGUGGGAUACAAUCTT against Smarce1, the z-score was 2.97 (active).
In the case of GCCUUCAGGACGAUUUAUUTT against Pla2g7 it was 1.19; in that of CCAGUGGAGUAAACUGUAATT against Ltbp1, 2.24 (active); in that of GUCUUAUACACGUGUGGACTT against Cklf, -0.198.
With GGAACCUCUCAGAUUUUCATT against Zfp599, the z-score is 0.828.
Consider CGACAAACUACAUAGCAGATT against Brms1, for which the z-score is 0.823.
For the sequence GGGAUUCGAAGGACAAUAGTT against Vmn1r211, the z-score was -2.07 (active).
In the case of GGAACCAAUCAGUUGGUUATT against Taf7, the z-score was 0.395.
For the sequence GCGGAAUUGGAAAAUGCCGTT against Hbs1l, the z-score is 0.283.
As for GGUAGUGAGUACUUUGGAATT against Amy2a5, the z-score was -1.16.
Consider GGCUUCUUUUUAAAAGUAGTT against Pcid2, for which the z-score was -1.28.
The value for GGGCAGCAUCGGACUAAAUTT against Agtr1a was 2.35 (active); that for GGUUACUCCUUUUUCAAUGTT against Elf5 was -0.636.
In the case of GCUGUAAUGCUAAUGACAUTT against Gpr22 it was 1.23; in that of CCGUGUUAGAGUUUUCGACTT against Top3b, 1.2; in that of GGCCUGUUUUUGCAUUUUATT against 9030612E09Rik, -0.0316.
The value for GGACUACGAAUACCCAUCGTT against Cck was -0.42.
Regarding “CCCUUGCUACAAUGAUGCCTT against Mfge8”, the z-score is 2.56 (active).
On to GGACGUGAAGUGAAGUCAUTT against 1810009N02Rik, for which the z-score is -0.626.
In the case of GGCAUCUCUUCCAAGUUGGTT against Mzt1 it was 1.69.
In the case of CCUGUGGGACUCAAUGUUGTT against 2310039H08Rik it was -0.722; in that of GCUAGGUGCUGCUACGAAATT against Tex13c3, -0.0824; in that of CCAUAUCUAUGAUAUGGUUTT against Piezo2, -2.18 (active).
The value for GGAAACCUGUUUGAUUUUGTT against Aasdhppt was 0.798; that for CCAAGAAUGUUUCCAUGUUTT against Slc12a5 was -1.68; that for GGAAACACCAUGAAGAUGATT against Atpif1 was -0.0257.
In the case of “GGGCACUCAAGUGUAUGUCTT against Hpx”, the z-score is 0.224.
GGAGACGGAGCUGUUAGAUTT against Plcb1: the z-score was -0.104.
In the case of GGCAUCCAUGUGCUCUUUCTT against Tex13a it was -2.49 (active); in that of GGACAGUUCGUGUUUGGUUTT against Wdfy2, 0.0956; in that of GGCUUGACUGAAUAAUAAUTT against Gpr157, -0.424.
In the case of CCAUUGAGGUAAUGUUUGATT against Rmnd1 it was 0.978; in that of GGAAGAAAAGACUUAUCGUTT against Jkamp, -0.663; in that of GGAUAUGUGAAAUGCAUUGTT against Asb9, 0.219.
The value for GAUUUGAGACCCAGAUCAUTT against Gzmm was 2.08 (active); that for GCCAGAUCUUUAUAUCCCGTT against Gdi2 was -0.094; that for CCUCCUUAUCCAUAAUAUUTT against Slc35a3 was 0.727.
Regarding GGGCCUGAAAAGACCAUCATT against Olfr124, the z-score is -0.424.
The value for GCACAAGCGUGGAACACAUTT against Dctn2 was 0.702; that for GCACCAAAUUCACUAGAGUTT against Cd24a was 0.83; that for GGCCAGAAAGGCAGCAAAGTT against Msgn1 was -1.03.
In the case of CCACUGAAGGAAGUUCGCUTT against Amer2 it was 0.21.
In the case of GGAUUGCUGUAAAAUACAATT against Cdkn2aipnl it was 2.16 (active).
Take CCACUUUCAGAAACAUUACTT against A2ml1: the z-score is -1.01.
In the case of GGGAAGAAGAUGGAAUUUATT against Smoc1 it was 1.22; in that of GCUGUUGAUUGUAAGCAAUTT against Mtap, 0.0958; in that of CCAAUAUGAGACCAUCAUUTT against Sv2b, 0.385.
For AACAUGUCCAACCUAGGCATT against Lefty1, the z-score is -1.44.
On to GGCACAGAAAAUCUUCAAATT against Ap2a1, for which the z-score was 0.97.
In the case of “GGCACUGGCAGGAAAUUACTT against Alg6” it was -1.52; in that of GGCAGUAGUUAGCAAAUAUTT against Ska1, -1.24.
GGCUUUCUCCCAGCAAUAGTT against Scrt1: the z-score was -1.97.
With CCUCACGGCCUUAUAUCUCTT against Fmod, the z-score is -1.8.
For the sequence GGAGAAAACUUAGAUUACCTT against Ppil4, the z-score was 2.15 (active).
Regarding GGGAUCAAUUUUGAAGAAUTT against Jmjd4, the z-score was -0.398.
In the case of GGUUCAACAAAACAGGCUUTT against Serpina1f, the z-score was -1.01.
The value for CCUCGAAUGCAGACGUACGTT against Sdhb was 1.67; that for GGUACUGGCAUGGUGACAATT against Mmp11 was -2.52 (active).
The value for CGUGUGGUGUUGGUAUCAGTT against Spaca1 was 0.853.
As for “GGAAAAUGUGAAACAGCUATT against Dhx40”, the z-score was -0.873.
The value for GGCAGAAGCCGUUAGAGAUTT against Cep295nl was 0.35; that for GCAGAGGCUCUCCUUAUAGTT against Ccser2 was 0.747; that for GGAUCUUGAAGCCAAAUACTT against Ccdc127 was 2.56 (active).
In the case of GGCCAUCACUAUUAGCCUCTT against Vmn1r70 it was -0.214; in that of GGCUUUAACAUCAAAGCAATT against Mgarp, 0.0459.
As for “GCUCUGCCUUCAGAUGACGTT against Olfr173”, the z-score was -0.26.
Turning to GCUCCUGUAGACAGGUUAGTT against Serac1, the z-score is -1.39.
In the case of GGUAUGCUCUCUGUUGACUTT against Olfr922 it was 0.472.
In the case of GGAAGCAGAGCAGCUGUUUTT against Skiv2l it was -0.567; in that of GGAGAAUAUUCUCUGUGGATT against Rab11fip5, -2.71 (active).
In the case of GGUAAUCAGUAGUGACUUATT against Mkln1 it was 0.229.
As to GGCAUACCCAAAAAUAGAATT against Eif1a, the z-score was 0.139.
In the case of GGUGAACUGUAAUGGCUUCTT against Smyd2 it was -0.209.
The value for GGAUGGAUUACUGAAAGUUTT against Wdr35 was 0.715; that for GGAUCAAAAAAAAACUGGATT against Sinhcaf was 1.19.
The value for GGCAAAAUAGAGAAAUACATT against Lima1 was 2.37 (active); that for GGCUUACACAAAAAUCUGUTT against Camk2d was -0.36; that for GGCAACAUCACUGAGUAUCTT against Glg1 was 0.57.
In the case of GAUAUCACGGUCAUCUGUCTT against Pde6h, the z-score is -0.19.
Regarding GGGAAAGCCAUCCUUCACUTT against Erich5, the z-score is 0.288.
The value for GGGAGAGUAAUGUGGACAUTT against Slc37a2 was 3.86 (active); that for GGAGAAGUCAUGAAACAAATT against Prkn was 0.349.
GAUUUCUAUACAGCCUAUCTT against Olfr799: the z-score is 0.312.
The value for GGUUAUCAAGAUUGCAUGUTT against Olfr853 was -0.646; that for GGUCUCCAUAAGUGUCAGCTT against Cntfr was -0.407.
In the case of GGCAGUCUACUUUACACGGTT against Prdm1, the z-score was 0.294.
The value for GCAUCUCAAGGAUCUUCGGTT against Syngr4 was -0.0821; that for GGCCCAUAAUUAAAUGUUUTT against Stac2 was 0.438.
The value for GGCUAUGAAAGUGACAAUCTT against Tsen15 was -2.74 (active); that for CGAUCCUCAUCUUUAUAUATT against Agbl1 was -0.33.
In the case of GCCUUUUGUACUAAGGUCCTT against Zfp715 it was 1.65; in that of “GGUGCUAAGCAUGAAGCCUTT against Stk16”, -1.01.
Regarding GCAUCCCAGAUAUUGAGCATT against Arrdc1, the z-score was 2.52 (active).
The value for GGUUGUAACUUGUAAGGCATT against Rnf144b was 0.123; that for GGAUUAAAGGCCAUAAGGATT against Zfp747 was -0.813.
With AUUUCUGUAAGGCAAAUGUTT against Olfr970, the z-score is -0.454.
The value for GGGAAAAGUGGUAAAUUAUTT against Shprh was 0.194; that for CGUGAUGAGUGAAAAUGAUTT against Cd34 was -2.12 (active); that for GGAUAUGCUGAGGUGGUGGTT against Cpsf7 was -1.07.
In the case of GGGAUGAUUUUGAGAUUUUTT against Dmpk it was 2.74 (active); in that of GGGCAUGAAUGGUUACUUATT against Mllt6, 1.24.
GGAGUAACUAUUCCCAAUUTT against Herc1: the z-score is 1.41.
As for “GCUGUGGAACUUAUGUUUUTT against Faxc”, the z-score was -0.518.
In the case of GCCAAUCUCUGCUAGAUACTT against Slc46a1 it was 0.447; in that of GGAAGGAGGGUAUGUGGUUTT against Lgals9, -0.346; in that of GGGAGUUUCAGACCAGUGUTT against Atp5g3, -0.097.
The value for CCAUCAGGACUCGUGAAUGTT against Fign was -2.09 (active).
